Reference: PubChem BioAssay (NCI)
Several values for one entry are separate records, joined by “and”; a condition that tells them apart may be missing. Equal entries are not always repeated. This is part of a sample that, as a whole, favours compounds with a hit. Of some 83,000 tested, about 20% had one in any assay.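 Single-concentration screen, 48 h exposure, 96-well plates. Endpoint: percent growth. Below 10 = active.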

Assays:
Assay in all cases: NCI-60 one-dose screen, 48 h (100 = growth as untreated, 0 = no growth, -100 = all killed)
Conditions in all cases: 10 µM unless noted
[1] = system: HCT-15 colon
[2] = system: HT29 colon
[3] = system: SNB-75 CNS
[4] = system: SNB-19 CNS
[5] = system: U251 CNS
[6] = system: PC-3 prostate
[7] = system: SK-MEL-5 melanoma
[8] = system: UACC-62 melanoma
[9] = system: LOX IMVI melanoma
[10] = system: SK-MEL-28 melanoma
[11] = system: SK-MEL-2 melanoma
[12] = system: EKVX NSCLC
[13] = system: SN12C renal
[14] = system: UO-31 renal
[15] = system: TK-10 renal
[16] = system: ACHN renal
[17] = system: CAKI-1 renal
[18] = system: A498 renal
[19] = system: CCRF-CEM leukemia
[20] = system: MOLT-4 leukemia

Measured: growth

Nc1c(S(=O)(=O)O)cc(Br)c2c1C(=O)c1ccccc1C2=O
inactive: [1] 107% and 114% | [2] 100% and 108% | [3] 86.7% and 90.7% | [4] 111% and 107% | [5] 102% and 105% | [6] 92% and 84.9% | [7] 99.6% and 90.8% | [8] 108% and 104% | [9] 102% and 103% | [10] 109% and 113% | [11] 91.8% | [12] 101% | [13] 107% and 112% | [14] 77.4% and 67.5% | [15] 102% and 110% | [16] 108% and 107% | [17] 101% and 95% | [18] 114% and 96.6% | [19] 98.3% | [20] 99.7% and 91.1%

CC1OS(=O)OC1C (stereo not given)
inactive: [1] 94% and 98.6% | [2] 88.7% and 104% | [3] 92.6% and 94.7% | [4] 101% | [5] 100% and 101% | [6] 100% and 97.5% | [7] 99.9% and 98% | [8] 95.5% and 89.8% | [9] 94.1% and 91.6% | [10] 109% and 103% | [11] 91.4% and 111% | [12] 100% | [13] 95.8% and 95.4% | [14] 96.1% | [15] 99.8% and 107% | [16] 91.9% and 103% | [17] 96.7% and 89.1% | [18] 101% and 105% | [19] 96.2% | [20] 81% and 113%

CCC(C)NC(=O)c1ccccc1C (stereo not given)
inactive: [1] 96.3% | [2] 97.4% | [3] 76.8% | [4] 97.9% | [5] 102% | [6] 101% | [7] 91% | [8] 100% | [9] 95.7% | [10] 94.3% | [11] 104% | [12] 91.2% | [13] 96.5% | [14] 94.2% | [15] 99.3% | [16] 95.4% | [17] 95.3% | [18] 89.2% | [19] 103% | [20] 114%

Oc1cccnc1CN1CCOCC1
inactive: [1] 105% and 104% | [2] 97.7% and 106% | [3] 88.9% and 81.5% | [4] 101% and 98.9% | [5] 104% and 102% | [6] 93.9% and 96.3% | [7] 106% and 98.4% | [8] 101% and 94.5% | [9] 93.1% | [10] 107% and 105% | [11] 97.5% and 132% | [12] 105% and 91.9% | [13] 104% and 95.6% | [14] 78.4% and 88.4% | [15] 110% and 109% | [16] 106% and 97.3% | [17] 105% and 89.2% | [18] 112% | [19] 103% and 88.7% | [20] 99.1% and 107%

CC(C)=NOC(C)C(=O)O (stereo not given)
inactive: [1] 102% | [2] 110% | [3] 97.9% | [4] 108% | [5] 104% | [6] 92.9% | [7] 107% | [8] 89.4% | [9] 97.4% | [10] 113% | [11] 107% | [12] 95.9% | [13] 94.1% | [14] 97.5% | [15] 104% | [16] 102% | [17] 104% | [18] 89.2% | [19] 103% | [20] 105%

C/C(=C\c1ccccc1)C(O)C(=O)c1nc2ccc([N+](=O)[O-])cc2[nH]c1=O (stereo not given)
inactive: [1] 100% | [2] 102% | [3] 88.6% | [4] 85.5% | [5] 83.2% | [6] 79.7% | [7] 82.6% | [8] 72.3% | [9] 75.9% | [10] 112% | [11] 93.6% | [12] 92.6% | [13] 90% | [14] 74.4% | [15] 109% | [16] 81% | [17] 96% | [18] 110% | [19] 74.8% | [20] 91%
